Test results reported in article PMC7862700, “An all-to-all approach to the identification of sequence-specific readers for epigenetic DNA modifications on cytosine”.

What was measured:
Test in all cases: DAPPL (digital affinity profiling via proximity ligation, sequencing); 10 mM Tris-HCl pH 7.5, 50 mM NaCl, 1 mM DTT, 4% glycerol, room temperature, 30 min; GST-TFs on glutathione beads, 16-mer random dsDNA library, 0.1% formaldehyde crosslink after washing; high values mean tight binding
Conditions in all cases: protein: recombinant; tags: N-terminal GST; dsDNA, one strand shown
ETV5 = ETV5 (Homo sapiens, UniProt P41161 1-510)
Chain of ETV5 (P41161 whole entry, the tested form may be a part): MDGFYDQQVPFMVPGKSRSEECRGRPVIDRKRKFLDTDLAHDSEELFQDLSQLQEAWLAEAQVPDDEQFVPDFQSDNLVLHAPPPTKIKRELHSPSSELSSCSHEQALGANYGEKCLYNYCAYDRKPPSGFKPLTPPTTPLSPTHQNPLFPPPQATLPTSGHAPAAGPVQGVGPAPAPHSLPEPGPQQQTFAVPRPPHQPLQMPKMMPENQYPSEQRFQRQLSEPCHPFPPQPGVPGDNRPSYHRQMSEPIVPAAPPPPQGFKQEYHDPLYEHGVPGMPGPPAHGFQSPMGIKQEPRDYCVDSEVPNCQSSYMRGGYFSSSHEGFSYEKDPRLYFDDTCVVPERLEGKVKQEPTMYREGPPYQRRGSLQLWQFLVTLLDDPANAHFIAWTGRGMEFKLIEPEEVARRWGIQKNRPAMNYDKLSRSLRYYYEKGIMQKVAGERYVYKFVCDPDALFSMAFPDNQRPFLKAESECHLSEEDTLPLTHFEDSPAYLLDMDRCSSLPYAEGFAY
How it was run: (§1)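 Pools were built from human transcription factors expressed in yeast as GST fusions, captured on glutathione beads and DNA-barcoded, along with a tag-only sample. Incubation with 200 nmole of a 16-mer random double-stranded DNA library lasted 30 min at room temperature in Tris/NaCl/DTT/glycerol buffer, and was followed by washing, 0.1% formaldehyde crosslinking, proximity ligation, PCR amplification and Illumina NextSeq500 sequencing. Binding signal is the quotient of each hexamer's read frequency for a factor and its frequency for the tag-only sample.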

ELF4 = ELF4 (Homo sapiens, UniProt Q99607 1-663)
Chain of ELF4 (Q99607 whole entry): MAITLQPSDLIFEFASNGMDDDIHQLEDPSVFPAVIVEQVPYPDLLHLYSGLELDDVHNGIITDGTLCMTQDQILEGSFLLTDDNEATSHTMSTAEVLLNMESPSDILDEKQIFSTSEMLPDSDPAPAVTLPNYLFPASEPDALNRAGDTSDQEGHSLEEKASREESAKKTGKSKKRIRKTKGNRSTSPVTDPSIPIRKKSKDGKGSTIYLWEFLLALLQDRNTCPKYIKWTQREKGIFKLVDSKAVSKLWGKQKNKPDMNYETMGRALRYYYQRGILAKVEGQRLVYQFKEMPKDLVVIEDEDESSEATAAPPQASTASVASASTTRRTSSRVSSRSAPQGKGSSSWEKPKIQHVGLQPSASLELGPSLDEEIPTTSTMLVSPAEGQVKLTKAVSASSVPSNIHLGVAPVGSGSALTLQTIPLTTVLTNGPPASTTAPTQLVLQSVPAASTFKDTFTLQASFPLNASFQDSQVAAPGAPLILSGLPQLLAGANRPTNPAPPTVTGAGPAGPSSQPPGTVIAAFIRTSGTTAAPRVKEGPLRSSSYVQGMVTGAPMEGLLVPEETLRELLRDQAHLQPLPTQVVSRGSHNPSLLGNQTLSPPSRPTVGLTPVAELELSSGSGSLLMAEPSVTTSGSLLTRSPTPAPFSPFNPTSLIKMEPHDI
How it was run: as §1

ELF3 = molecular target: T1, ELF3 (Homo sapiens, UniProt P78545 1-371)
T1 sequence: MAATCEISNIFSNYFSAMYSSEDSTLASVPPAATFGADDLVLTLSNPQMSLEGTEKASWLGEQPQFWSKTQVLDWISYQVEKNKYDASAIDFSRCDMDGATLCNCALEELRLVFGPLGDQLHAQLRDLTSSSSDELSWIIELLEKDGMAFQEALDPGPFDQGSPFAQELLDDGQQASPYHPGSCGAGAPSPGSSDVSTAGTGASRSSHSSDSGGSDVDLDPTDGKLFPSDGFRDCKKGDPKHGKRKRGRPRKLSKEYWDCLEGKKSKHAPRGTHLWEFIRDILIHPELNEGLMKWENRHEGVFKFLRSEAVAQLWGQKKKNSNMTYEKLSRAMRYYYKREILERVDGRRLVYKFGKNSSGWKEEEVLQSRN
How it was run: as §1

ETV1 = ETV1 (Homo sapiens, UniProt P50549 1-477)
Chain of ETV1 (P50549 whole entry): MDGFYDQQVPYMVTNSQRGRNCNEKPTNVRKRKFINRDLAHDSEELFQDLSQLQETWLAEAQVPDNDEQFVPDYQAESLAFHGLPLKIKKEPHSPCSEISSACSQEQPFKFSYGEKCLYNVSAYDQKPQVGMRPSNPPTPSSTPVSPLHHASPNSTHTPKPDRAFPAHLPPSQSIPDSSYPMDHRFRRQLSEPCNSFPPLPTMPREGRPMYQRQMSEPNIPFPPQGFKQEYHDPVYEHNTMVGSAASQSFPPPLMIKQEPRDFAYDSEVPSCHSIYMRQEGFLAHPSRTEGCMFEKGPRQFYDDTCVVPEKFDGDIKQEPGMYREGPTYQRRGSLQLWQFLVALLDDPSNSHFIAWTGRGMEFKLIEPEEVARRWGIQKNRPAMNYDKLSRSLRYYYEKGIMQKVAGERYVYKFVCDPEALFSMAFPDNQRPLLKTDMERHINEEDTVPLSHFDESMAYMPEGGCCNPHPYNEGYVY
How it was run: as §1

ERF = molecular target: T2, ERF (Homo sapiens, UniProt P50548 1-548)
T2 sequence: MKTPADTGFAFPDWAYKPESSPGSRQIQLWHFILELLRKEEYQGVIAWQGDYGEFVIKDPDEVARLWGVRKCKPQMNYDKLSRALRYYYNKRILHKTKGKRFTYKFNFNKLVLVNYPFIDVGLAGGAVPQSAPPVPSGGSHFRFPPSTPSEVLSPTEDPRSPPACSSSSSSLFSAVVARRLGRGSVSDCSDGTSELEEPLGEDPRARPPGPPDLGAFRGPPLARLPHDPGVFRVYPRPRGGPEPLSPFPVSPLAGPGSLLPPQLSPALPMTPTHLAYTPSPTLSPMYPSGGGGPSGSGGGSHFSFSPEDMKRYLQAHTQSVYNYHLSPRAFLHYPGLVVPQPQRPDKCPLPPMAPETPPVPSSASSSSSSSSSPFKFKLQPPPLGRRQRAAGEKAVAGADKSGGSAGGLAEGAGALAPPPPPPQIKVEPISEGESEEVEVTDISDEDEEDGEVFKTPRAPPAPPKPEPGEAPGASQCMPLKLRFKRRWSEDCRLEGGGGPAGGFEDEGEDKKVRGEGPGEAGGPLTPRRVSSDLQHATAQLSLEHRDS
How it was run: as §1

ETV3L = molecular target: T3, ETV3L (Homo sapiens, UniProt Q6ZN32 1-361)
T3 sequence: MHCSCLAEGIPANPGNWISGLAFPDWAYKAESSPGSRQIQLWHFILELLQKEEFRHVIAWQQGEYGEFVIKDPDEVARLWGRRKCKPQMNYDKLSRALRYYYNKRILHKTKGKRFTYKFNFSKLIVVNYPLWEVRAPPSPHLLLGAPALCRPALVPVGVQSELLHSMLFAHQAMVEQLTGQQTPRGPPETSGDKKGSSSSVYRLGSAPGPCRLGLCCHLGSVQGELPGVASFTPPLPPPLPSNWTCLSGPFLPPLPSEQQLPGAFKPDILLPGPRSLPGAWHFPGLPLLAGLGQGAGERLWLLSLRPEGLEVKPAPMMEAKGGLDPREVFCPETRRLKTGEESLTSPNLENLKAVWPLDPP
How it was run: as §1

ETS2 = molecular target: T4, ETS2 (Homo sapiens, UniProt P15036 1-469)
T4 sequence: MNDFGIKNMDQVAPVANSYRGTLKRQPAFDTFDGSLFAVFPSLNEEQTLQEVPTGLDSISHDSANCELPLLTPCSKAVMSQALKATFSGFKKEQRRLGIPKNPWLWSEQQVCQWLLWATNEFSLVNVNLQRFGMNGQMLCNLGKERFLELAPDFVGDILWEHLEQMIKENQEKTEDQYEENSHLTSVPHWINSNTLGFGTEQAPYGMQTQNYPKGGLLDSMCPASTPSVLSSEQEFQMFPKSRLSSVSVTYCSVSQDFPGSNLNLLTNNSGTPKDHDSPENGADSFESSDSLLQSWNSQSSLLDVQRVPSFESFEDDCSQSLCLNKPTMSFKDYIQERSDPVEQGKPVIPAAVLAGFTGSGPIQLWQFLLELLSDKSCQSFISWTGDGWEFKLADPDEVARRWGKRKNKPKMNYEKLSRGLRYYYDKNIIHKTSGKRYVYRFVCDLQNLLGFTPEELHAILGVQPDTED
How it was run: as §1

ETV7 = molecular target: T5, ETV7 (Homo sapiens, UniProt Q9Y603 1-341)
T5 sequence: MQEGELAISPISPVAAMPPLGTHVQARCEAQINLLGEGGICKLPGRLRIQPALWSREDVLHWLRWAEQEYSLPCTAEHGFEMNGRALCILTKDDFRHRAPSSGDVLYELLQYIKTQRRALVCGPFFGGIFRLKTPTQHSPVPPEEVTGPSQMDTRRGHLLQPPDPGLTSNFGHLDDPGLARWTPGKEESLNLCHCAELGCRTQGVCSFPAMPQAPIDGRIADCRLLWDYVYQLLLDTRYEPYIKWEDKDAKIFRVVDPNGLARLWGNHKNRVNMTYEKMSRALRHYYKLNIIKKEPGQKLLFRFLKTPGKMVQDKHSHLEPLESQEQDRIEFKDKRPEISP
How it was run: as §1

ETV3 = molecular target: T6, ETV3 (Homo sapiens, UniProt P41162-2 1-143)
T6 sequence: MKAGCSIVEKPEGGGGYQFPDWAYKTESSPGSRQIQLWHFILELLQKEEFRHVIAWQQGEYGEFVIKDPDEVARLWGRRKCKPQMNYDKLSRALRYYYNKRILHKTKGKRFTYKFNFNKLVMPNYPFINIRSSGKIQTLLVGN
How it was run: as §1

ETV6 = ETV6 (Homo sapiens, UniProt P41212 1-452)
Chain of ETV6 (P41212 whole entry): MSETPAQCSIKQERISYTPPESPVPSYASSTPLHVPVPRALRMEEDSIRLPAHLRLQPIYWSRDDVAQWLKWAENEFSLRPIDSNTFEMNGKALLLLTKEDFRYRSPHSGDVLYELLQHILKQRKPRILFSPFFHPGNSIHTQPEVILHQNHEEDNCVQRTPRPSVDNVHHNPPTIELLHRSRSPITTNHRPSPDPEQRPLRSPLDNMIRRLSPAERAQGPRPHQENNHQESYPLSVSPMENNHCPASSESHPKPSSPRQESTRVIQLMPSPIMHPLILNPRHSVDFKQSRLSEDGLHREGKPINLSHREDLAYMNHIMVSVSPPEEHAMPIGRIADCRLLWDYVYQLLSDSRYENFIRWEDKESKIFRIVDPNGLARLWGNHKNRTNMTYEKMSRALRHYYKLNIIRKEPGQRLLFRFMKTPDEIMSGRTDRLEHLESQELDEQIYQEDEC
How it was run: as §1

For GTAGCT, the binding signal (ETV5) was 1.14 fold enrichment (6-mer frequency, TF over GST control), the binding signal (ELF4) was 1.1 fold enrichment (6-mer frequency, TF over GST control) and the binding signal (ELF3) was 1.18 fold enrichment (6-mer frequency, TF over GST control). The binding signal (ETV1) was 1.13 fold enrichment (6-mer frequency, TF over GST control), the binding signal (ERF) was 1.1 fold enrichment (6-mer frequency, TF over GST control) and the binding signal (ETV3L) was 1.08 fold enrichment (6-mer frequency, TF over GST control). For the same sequence, the binding signal (ETS2) was 1.13 fold enrichment (6-mer frequency, TF over GST control), the binding signal (ETV7) was 1.12 fold enrichment (6-mer frequency, TF over GST control) and the binding signal (ETV3) was 1.09 fold enrichment (6-mer frequency, TF over GST control). For the same sequence, the binding signal (ETV6) was 1.06 fold enrichment (6-mer frequency, TF over GST control).
